Measurements taken from PubChem BioAssay (NCI).
The panel holds about 83,000 compounds, 20% with a hit somewhere; the sample as a whole holds those more often.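 Activity criterion: percent growth below 10, measured after cells in 96-well plates were exposed to a single compound concentration for 48 hours.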 The source made the active and inactive calls.

tested on: KM12 colon; assay: NCI-60 one-dose screen, 48 h (100 = growth as untreated, 0 = no growth, -100 = all killed); details: 10 µM unless noted

| SMILES | growth |
| --- | --- |
| N/N=C(\C(=N\N)c1ccccc1)c1ccccc1 | 105% (inactive) |
| C=C(C)[C@@H]1CC[C@]2(C(=O)NS(=O)(=O)c3ccccc3)CC[C@]3(C)[C@H](CC[C@@H]4[C@@]5(C)CC[C@H](OC(=O)NS(=O)(=O)c6ccccc6)C(C)(C)[C@@H]5CC[C@]43C)[C@@H]12 | 4.05% (active) |
| O=[N+]([O-])c1ccc(N/N=C/c2ccccc2O)nc1 | 27% (inactive) |
| CN1C(=O)N(C)C2C1NN=c1s/c(=C\c3ccc(C(F)(F)F)cc3)c(=O)n12 (stereo not given) | 16.3% (inactive) |
| CC(C)c1ccc(-c2cnc3nonc3n2)cc1 | 31.2% (inactive) |
| COc1ccc(N=C2CSc3nnc(-c4cc(F)c(Cl)cc4Cl)n3N2)cc1 | -12.3% (active) |
| O=C1C=CN2C(=O)CC=CC2[C@@H]1O (stereo not given in full) | 105% (inactive) |
| CCCNCCC(C)=O | 112% (inactive) |
| O=C(Cc1ccc([N+](=O)[O-])cc1)Oc1ccccc1 | 118% (inactive) |
| CN(C)c1ccc(/C=C\c2cccc[n+]2C)cc1 | 6.97% (active) |
| COc1cccc(NC(=O)OC(C)C)c1 | 103% (inactive) |
| COC(=O)c1ccc2c(c1)nc(-c1ccc(Cl)cc1)n2-c1cc(C(C)(C)C)[nH]n1 | 34.6% (inactive) |
| Cc1ccc(Nc2cc(Cl)c([N+](=O)[O-])cc2[N+](=O)[O-])cc1 | 45.9% (inactive) |
| CCOC(=O)c1cc(C(=O)OCC)c(C)nc1C | 111% (inactive) |
| O=C(Nc1cccc(C2=NCCN2)c1)c1ccc(N=Nc2ccc(C(=O)Nc3cccc(C4=NCCN4)c3)cc2)cc1 | 72.8% (inactive) |
